Assay outcomes from PubChem BioAssay.
PK Bst = pyruvate kinase (B. stearothermophilus) modulation | 51,000 compounds, 1.2% hits | purified pyruvate kinase, luminescence ATP production; ribose 5-phosphate activator present at AC10 | Potency, µM; in the data active = potency below about 11 µM; inconclusive = mostly about 12 µM to 25 µM;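 the screen sought inhibitors and activators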;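 also: scaled between full activation by ribose 5 phosphate and full inhibition by luteolin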
Luciferase inh = blocks Photinus pyralis firefly luciferase activity; P08659; purified firefly luciferase, luminescence, 8 min; Potency, µM (doses to about 57.1 µM), without a hit: at the top dose activity change, negative = inhibition, most hits filed as inhibitors; 72,000 compounds, 2.2% hits; AID 411; active = well fitted inhibition curve with a large enough effect; inconclusive = small, poorly fitted or top-dose-only effect; also: % is scaled to controls: 0 for no effect and ±100 for the full control effect; nearly all actives have a fitted effect of over 40% in size
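Inhibition of light generation by firefly luciferase from ATP and luciferin was profiled with concentration-response curves per sample, ATP held at 10 uM within the enzyme's linear range. Plates were read by luminescence after an 8-minute ambient incubation.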
GBA mod = modulators of human glucocerebrosidase; 48,000 compounds, 1.1% hits; P04062; Potency, µM; AID 360; purified enzyme, resorufin glucoside fluorescence (screen aimed at inhibitors), 20 min; in the data active = potency below about 15 µM; inconclusive = mostly about 16 µM to 33 µM;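 also: the screen sought inhibitors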
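Compounds titrated against 0.2 nM normal enzyme, 30 uM resorufin beta-D-glucopyranoside substrate, citrate/phosphate buffer with taurocholate and tween-20, pH 5.9. Reaction ran 20 min at room temperature; fluorescence (Ex 548/Em 600) gave AC50.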
An asterisk follows results filed as active; i = inactive; ? = inconclusive; nt = no result shown; [ ] = another dose, or the depositor's remark. An excerpt weighted towards active compounds, which were near 3.4% of everything screened. Potency is read from the fitted curve at half-maximal effect.

SMILES	PK Bst	Luciferase inh	GBA mod
COc1cc2c(cc1O)[C@@H](c1cc(O)c(O)c(OC)c1)[C@@](O)(C(=O)O)[C@@H](CO)[C@@H]2O	nt	-11%[11.4 µM]	nt
Cc1cc(C(=O)CN2C(=O)C3CC=CCC3C2=O)c(C)n1-c1ccccc1 (configuration not stated)	6*	4µM*	>77
O=S(=O)(C[C@H](O)C(Cl)(Cl)Cl)NNc1ccccc1	nt	6%[11.4 µM]	nt
O=C(COC(=O)c1cccs1)NCc1ccc2c(c1)OCO2	>57	-3%	>77
Cn1c(CNc2ccccc2O)nc2ccccc21	nt	-13%	nt
CC(C)CN1CC[C@@]2(CCCN(C(=O)c3cc(C(F)(F)F)cc(C(F)(F)F)c3)C2)C1	nt	1%[11.4 µM]	nt
COc1cccc(NS(=O)(=O)c2ccc(Br)s2)c1	>57	-3%	14*
Cc1csc(SCC(=O)c2cc(C)n(Cc3cccs3)c2C)n1	3.2*	4µM*	>77
O=C(COc1ccc2c(c1)CCC2)N1CCc2ccccc21	>57	25µM*	>77
c1ccc(-c2nc3ccccc3s2)nc1	?	?	>77
COCC(=O)N1CCC2(CC1)CN(c1ccc(-c3ccccc3)cc1)C2	nt	-5%[11.4 µM]	nt
COc1ccccc1CNc1ncnc2ccc(-c3cccc(NS(C)(=O)=O)c3)cc12	nt	1%[2.29 µM]	nt
Cc1ccc(OCCCn2c(CO)nc3ccccc32)cc1	i	20µM*	>77
O=C1c2ccccc2S(=O)(=O)N1Cc1nnc(-c2ccccc2Br)o1	nt	-4%	>77
CC(=O)[C@@]1(O)CC[C@@H]2[C@@H]3CCC4=CC(=O)CC[C@@]4(C)[C@H]3CC[C@]21C	nt	-1%	nt
COCCn1c(C)cc(C(=O)COC(=O)c2ccc3ncsc3c2)c1C	nt	25µM*	>77
Cc1ccccc1-c1noc(-c2ccccc2C(=O)N2CCCC2)n1	>57	0%	>77
Cc1ccc(C(=O)Nc2ccc3c(c2)nc2n3CCSC2)cc1	?	7.9µM*	nt
Nc1ccn([C@H]2O[C@H](CO)[C@@H]3[O][Sn]([c]4ccccc4)([c]4ccccc4)[O][C@H]32)c(=O)n1	nt	2%[11.4 µM]	nt
CCOc1ccc2nc(C(C)O)[nH]c2c1 (configuration not stated)	>57	-3%	?
Cc1ccc(-c2noc(-c3ccccc3Br)n2)cc1	nt	3.2µM*	nt
N=c1n(CCO)c2ccccc2n1CCOc1ccc(Cl)cc1Cl	nt	0%	nt
O=C(CSc1nnnn1C1CCCC1)Nc1ccc2c(c1)OCO2	>57	2%	>77
O=C(COc1ccc2oc(-c3ccccc3)cc(=O)c2c1)NCc1ccco1	4.1*	7.9µM*	>77
O=C(OCC(=O)N1CCN(C(=O)c2ccco2)CC1)c1cc(-c2ccc(F)cc2)nc2ccccc12	2.1*	?	>77
SMILES	PK Bst	Luciferase inh	GBA mod
Cc1ccc(N=c2oc3cc(O)ccc3cc2C(N)=O)cc1	9.3*	13µM*	?
Cc1cccc2c(=O)c(C(=O)N3CCCCCC3)c[nH]c12	>57	5%	6.5*
Cn1c(-c2ccc(C(C)(C)C)cc2)n[nH]c1=S	nt	-4%	nt
Cc1cc(-c2ccc(N3C(=O)CCC3=O)c(C)c2)ccc1N1C(=O)CCC1=O	nt	16µM*	nt
COc1ccc(CC(=O)Nc2cccc(-c3nnc(-c4ccccc4)o3)c2)cc1OC	i	-15%	?
O=C(Nc1ccccc1)N1CCC2(CC1)CCN(C(=O)c1cnccn1)CC2	nt	0%[11.4 µM]	nt
CN(C(=O)c1ccccc1)c1nc2ccccc2s1	8.5*	6.3µM*	>77
Clc1ccc(OCc2nc(-c3ccncc3)no2)c(Cl)c1	i	16µM*	>77
COc1cc(NC(=O)c2ccc(-c3ccc(Br)cc3)o2)ccc1NC(=O)C(C)C	>57	0%	>77
N#CCC(=O)N1CCn2c1nc1ccccc12	>57	-35%	>77
CC[C@@H](c1ccccc1)n1c(=O)n2n(c1=O)[C@H]1[C@H](O)[C@H]3O[C@@H]3/C(=N/OC/C=C(\C)CCC=C(C)C)[C@@H]1CC2	nt	0%[11.4 µM]	nt
O=C(Oc1oc(-c2ccco2)nc1C=Nc1ccccc1)c1ccco1	>26	-7%[25.5 µM]	nt
Clc1ccc(-c2nnc(-c3ccc(Br)o3)o2)c(Cl)c1	nt	-27%	nt
CC1=c2c(oc3cc(O)c(Nc4c(C)cc(O)cc4O)c(C)c23)=CC(=O)C1=Nc1c(C)cc(O)cc1O	nt	-28%[11.4 µM]	nt
COc1cc(-c2nnc3sc(C4CCCCC4)nn23)cc(OC)c1OC	>11	1%	7*
c1ccn2c(SCc3ccc4c(c3)OCO4)nnc2c1	>57	-2%	>77
O=C(Cc1ccccc1)Nc1nc(-c2cccs2)cs1	nt	-26%	>77
Cc1ccc(-c2nc(Nc3ccccc3)n[nH]2)cc1	?	13µM*	>77
N#CCCn1c(=O)c(-c2ccccc2)nc2cnc(Oc3ccccc3)nc21	nt	2%[11.4 µM]	nt
